# Reference: PubChem BioAssay AID488922 (Johns Hopkins Ion Channel Center, 2010)
# Screen size: about 310,000 compounds; about 3,800 (1.2%) were called active.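 The calls were made as follows: active = ratio B-score over 3 SD below the library mean, with starting fluorescence within 5 SD of its mean; inactive = the rest, inconclusive results apart.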 The full list was thinned out, with actives kept by preference.
# Target: Potassium channel subfamily K member 9 (Homo sapiens) (UniProt Q9NPC2)
# Assay: blockers of human TASK-3 (KCNK9) channel – HEK293 cells, thallium flux, primary screen (AID 488922);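 as to B-score: negative B-score means less thallium flux so channel inhibition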
# Details: HEK293 KCNK9, FluxOR thallium flux fluorescence, at 10 µM; active compounds read low
# Sequence of Potassium channel subfamily K member 9 (Homo sapiens) (Q9NPC2 whole entry, looked up): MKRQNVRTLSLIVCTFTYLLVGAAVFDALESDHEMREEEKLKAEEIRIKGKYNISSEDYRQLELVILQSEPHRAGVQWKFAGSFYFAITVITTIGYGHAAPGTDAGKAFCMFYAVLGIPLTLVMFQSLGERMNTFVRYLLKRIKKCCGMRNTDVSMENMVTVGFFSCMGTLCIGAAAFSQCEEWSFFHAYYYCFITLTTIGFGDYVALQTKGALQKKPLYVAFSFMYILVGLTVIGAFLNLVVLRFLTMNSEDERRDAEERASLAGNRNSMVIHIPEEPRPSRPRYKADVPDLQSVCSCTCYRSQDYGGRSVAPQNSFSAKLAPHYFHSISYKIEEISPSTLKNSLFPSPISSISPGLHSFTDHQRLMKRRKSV
row,SMILES,B-score
1,Nc1cc(C(F)(F)F)ccc1N1CCOCC1,inactive
2,CN(C)Cc1ccccc1C1(O)c2ccccc2CSc2ccccc21 (centres undefined),-6.84 (active)
3,Cc1c(C(=O)NCCCc2ccccc2)cccc1[N+](=O)[O-],inactive
4,O=C(CSC1CC(=O)N(CCc2ccccc2)C1=O)Nc1ccc(Cl)cc1 (centres undefined),inactive
5,N#Cc1c(NC(=O)CCCN2C(=O)c3ccccc3C2=O)oc(-c2ccccc2)c1-c1ccccc1,inactive
6,O=S(=O)(NCC1CCCO1)c1cnc(Cl)c(Cl)c1 (centres undefined),inactive
7,C=C(Br)CN1CCN(CC(=C)Br)CC1,inactive
8,COc1ccccc1-c1nnc(-c2ccc(F)cc2)o1,inactive
9,COc1ccc(/C=N/NC(=O)c2ccc3c(c2)OCCO3)c(OC)c1,inactive
10,Cc1cc(=O)oc2c1ccc1ccccc12,inactive
11,COc1cccc(NC(=O)CN2CCN(c3nc(-c4cccc(OC)c4)cs3)CC2)c1,inactive
12,CC(OC(=O)c1ccc(NS(=O)(=O)c2ccc3[nH]c(=O)[nH]c3c2)cc1)C(=O)Nc1cccc(Cl)c1Cl (centres undefined),inactive
13,CC(C)CCNC(=O)CN(C(=O)Cn1nnc(-c2ccc(F)cc2)n1)C1CCCC1,inactive
14,CCOC(=O)Cc1cc(=O)[nH]c(/N=C(\N)Nc2ccc(OC)cc2)n1,inactive
15,CNS(=O)(=O)c1cccc(C(=O)NCC2CCCCC2)c1,inactive
16,COC(=O)c1cn(CC(=O)NCc2cccs2)c2ccccc12,inactive
17,CCOc1ccc(NC(=O)N(CC(C)C)CC(C)C)cc1,inactive
18,Cc1cc(C)c2[nH]c(=O)c(C(c3nnnn3Cc3ccc4c(c3)OCO4)N3CCCC3)cc2c1 (centres undefined),inactive
19,COc1cccc(CNCCc2c[nH]c3ccccc23)c1OCc1ccccc1F,-8.25 (active)
20,CCOc1ccc2[nH]c(=O)c(CN(Cc3nnnn3Cc3ccccc3)CC3CCCO3)cc2c1 (centres undefined),inactive
21,Cc1cc(C)cc(OCC(=O)O/N=C(\N)Cc2ccc([N+](=O)[O-])cc2)c1,inactive
22,CN(C)C(=O)c1ccc2c(c1)C1C3CCC(C3)C1C(c1ccccc1)N2 (centres undefined),inactive
23,Cc1c(NC(=O)c2cc(-c3ccc(Cl)s3)nc3ccccc23)c(=O)n(-c2ccccc2)n1C,inactive

row,SMILES,B-score
1,Cc1cc(Oc2ccc(Cl)cc2)nc(SCC(=O)c2ccccc2)n1,-11.2 (active)
2,COc1ccc(C2CC(c3cccs3)=NN2c2ccc(F)cc2)cc1OC (centres undefined),-7.88 (active)
3,CCOc1ccc(C2c3[nH]c4ccccc4c3CCN2Cc2cn(CC)nc2C)cc1 (centres undefined),inactive
4,CCn1c(SCC(=O)Nc2cc(C)c(Cl)cc2OC)nnc1-c1ccco1,inactive
5,O=C(c1cc(Cl)cc(Cl)c1)N1CCC(=O)N(C(COCc2ccccc2)Cc2ccccc2)CC1 (centres undefined),inactive
6,COc1ccccc1CC(=O)NCCc1c[nH]c2ccccc12,inactive
7,CCC(C)NC(=O)c1nn(C)c(=O)c2ccccc12 (centres undefined),inactive
8,COc1ccc(OCC(=O)Nc2ccc(NC(=O)c3ccco3)c(C)c2)cc1,inactive
9,COc1cccc(OC)c1C(=O)Nc1sc2c(c1C(N)=O)CCCC2,-11.2 (active)
10,COc1ccc(C(=O)Nc2ccccc2C(=O)N/N=C/c2ccc(O)c(OC)c2)cc1,-10.2 (active)
11,CCOCCCNC(=O)Cc1cc(=O)[nH]c(=O)[nH]1,inactive
12,O=C(NNc1ccccc1Cl)C(O)(c1cccc(C(F)(F)F)c1)c1cccc(C(F)(F)F)c1,-8.19 (active)
13,COc1cccc(OC)c1C(=O)Nc1nnc(C(C)C)s1,inactive
14,COc1cc(-c2nnc(Cn3cc(C(F)(F)F)ccc3=O)o2)cc(OC)c1OC,inactive
15,Cc1cccc(C(=O)NCc2nnc(SC(C)C(=O)Nc3nnc(C)s3)n2C)c1 (centres undefined),inactive
16,O=C(Oc1ccc(Br)cc1C(=S)N1CCOCC1)c1cccc([N+](=O)[O-])c1,-16.4 (active)
17,Cc1ccc2nc(SCC(=O)N3CCN(c4ccccc4)CC3)nc(=O)n2c1,inactive
18,CCCCC(C(=O)NC(C)(C)C)N(Cc1ccccc1)C(=O)c1snc(C(N)=O)c1N (centres undefined),inactive
19,CCOCN(C(=O)Cn1c(C(C)O)nc2ccccc21)c1c(C)cccc1CC (centres undefined),inactive
20,O=C(C1CC1)N1CCN=C1SCc1ccc(Cl)cc1,inactive
21,CC1CC(C)CN(S(=O)(=O)c2cccc3nonc23)C1 (centres undefined),inactive
22,CCC1(C)Cc2c(sc3nc(SC)[nH]c(=O)c23)CO1 (centres undefined),inactive
23,CCOC(=O)[C@H]1[C@H]2COc3cc(OC)ccc3[C@@H]2N2C(=O)N(c3ccc(Br)cc3)C(=O)[C@@]12C,inactive

row,SMILES,B-score
1,O=C(c1cc2sccc2n1Cc1ccc(F)cc1)N1CCc2ccccc21,inactive
2,COc1cccc(CNC(=O)C(=O)NCCC2CCCCN2S(=O)(=O)c2ccc(C)cc2)c1 (centres undefined),inactive
3,CCOCCCNc1nc(-c2ccccc2)nc2ccccc12,inactive
4,CCc1cccc(C)c1N(C(=O)Cn1c(CO)nc2ccccc21)C(C)COC (centres undefined),-9.35 (active)
5,CCCc1nc(SCC(=O)Nc2ccc(S(=O)(=O)N(C)C)cc2)c2ccccc2n1,inactive
6,Cc1c(NS(=O)(=O)c2ccc(NC3CCCC3)c([N+](=O)[O-])c2)c(=O)n(-c2ccccc2)n1C,inactive
7,COc1ccc(CNc2ncnc3ccccc23)cc1,inactive
8,COc1ccccc1N1CCN(c2ccc([N+](=O)[O-])nc2)CC1,inactive
9,Cc1cc(NC(=O)CSc2nc3cc(Cl)ccc3c(=O)n2Cc2ccco2)no1,inactive
10,O=C(OCC(=O)N(CCc1ccccc1)Cc1ccccc1)c1ccccc1[N+](=O)[O-],-17.6 (active)
11,Cc1cc(C=O)c(C)n1-c1ccc(NC2CCCCC2)c([N+](=O)[O-])c1,-24.9 (active)
12,COC(=O)C1=C(Nc2ccc(OC)cc2)C=C(C)C(C(=O)OC)C1c1ccc(C)cc1 (centres undefined),inactive
13,CC(=O)Nc1ccc(S(=O)(=O)NC(C)C(=O)OCC(=O)NC2CCCC2)cc1 (centres undefined),inactive
14,Cc1[nH]nc(SCC(=O)NCC(C)C)c1[N+](=O)[O-],inactive
15,COc1ccccc1NC(=O)c1cc(Cl)nnc1Cl,inactive
16,CCOC(=O)Cc1cc(=O)[nH]c(=O)[nH]1,-8.45 (active)
17,O=C(COC(=O)c1ccc[nH]c1=O)Nc1ccc2c(c1)OC(F)(F)O2,inactive
18,O=P(O)(CN1CCCCCC1)C1Cc2ccccc2C1,inactive
19,O=[N+]([O-])/C=C/c1ccc2c(ccn2Cc2ccccc2)c1,-9.63 (active)
20,Cc1ccc2oc(C(=O)N3CCN(C)C[C@@H]3C(C)C)c(C)c2c1,inactive
21,Cn1nc(-c2ccccc2)c(CSc2cccc(Cl)c2)c1Cl,-8.39 (active)
22,CCNC(=O)CSc1nc(-c2ccccc2)cs1,inactive
23,CCOC(=O)N1CCC(NC(=O)CN2C(=O)COc3ccc(C(C)(C)C)cc32)CC1,inactive
